From PubChem BioAssay (NCI) come the findings set out here.

The panel holds about 83,000 compounds, 20% with a hit somewhere; the sample as a whole holds those more often.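 A percent growth of 40 corresponds to 60% growth inhibition; 0 means no net growth; -100 means all cells died. Active threshold: below 10.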 Values without a mark were called inactive. Active and inactive are the calls of the source.

Common to all, as to experiment: NCI-60 one-dose screen, 48 h (100 = growth as untreated, 0 = no growth, -100 = all killed)
What all share (settings): 10 µM unless noted

Experiment [1] concerns NCI-H23 lung.
Experiment [2] relates to NCI-H322M lung.
Experiment [3] concerns HOP-62 NSCLC.
The test system of experiment [4] is NCI-H460 lung.
The test system of experiment [5] is NCI-H522 lung.
Experiment [6] concerns A549/ATCC NSCLC.
Experiment [7] relates to 786-0 renal.
Experiment [8] relates to COLO 205 colon.
Experiment [9] relates to DU-145 prostate.
Experiment [10] has as its system K-562 leukemia.
For experiment [11], the system named is MALME-3M melanoma.
For experiment [12], the system named is MDA-MB-231 breast.
Experiment [13] relates to RXF 393 renal.
Experiment [14] concerns SF-268 CNS.
For experiment [15], the system named is SF-295 CNS.
Experiment [16] relates to SF-539 CNS.
In experiment [17] the test system is UACC-257 melanoma.
Experiment [18] concerns M14 melanoma.
In experiment [19] the test system is HCT-15 colon.
The test system of experiment [20] is NCI-H226 lung.

As to `O=C1/C(=C/c2ccc([N+](=O)[O-])o2)Oc2ccc(Br)cc21`, the growth in experiment [1] is 74.1%; in [2], 75.6%; in experiment [3], 94.3%; in [4], 107%; in [5], -66.1% (active); in experiment [6], 107%. Moreover, the growth in experiment [7] is 28.3%; in experiment [8] it was 8.53% (active); in experiment [9] it was 72.1%; in experiment [10], -1.79% (active); in [11], -28.3% (active); in experiment [12], 42.8%. Also, the growth in experiment [13] was -29.6% (active); in experiment [14], 48.1%; in experiment [15] it was 99.4%; in experiment [16], 88%; in [17] it was 69.1%; in [18], 44.9%. In addition, the growth in [19] is 0.437% (active).

Regarding `CCOc1nc(-c2ccccc2)cc2c(O)c(C(=O)n3nc(C)cc3C)[nH]c(=O)c12`, the growth is 97.6% in experiment [1]; 103% in experiment [2]; 105% in [3]; 107% in experiment [4]; 104% in experiment [5]; 102% in experiment [6]. Besides, the growth in experiment [7] is 100%; in experiment [8], 108%; in experiment [9], 111%; in experiment [10], 86.7%; in [11], 102%; in [12] it was 112%. Also, the growth in experiment [14] is 99%; in experiment [15] it was 101%; in experiment [16], 101%; in experiment [17] it was 112%; in experiment [18], 102%; in experiment [19], 100%.

As to `Cc1cc2c(cc1[N+](=O)[O-])NC(CNC(C)C)CC2` (stereo unspecified), the growth in experiment [1] was 93.9%; in experiment [2], 113%; in experiment [4], 107%; in experiment [5], 105%; in experiment [6] it was 104%; in experiment [7], 92.9%. Also, the growth in experiment [8] was 120%; in experiment [9], 105%; in [10], 96.5%; in experiment [11], 117%; in experiment [12], 107%; in experiment [13], 117%. The growth in experiment [14] is 95.1%; in experiment [15], 102%; in experiment [16], 103%; in [17], 106%; in experiment [18] it was 92%; in experiment [19], 102%.

For `CCCCCCCC1(C)NC(=O)NC1=O` (stereo unspecified), the growth in [1] is 132%; in experiment [2] it was 119%; in experiment [3], 102%; in experiment [4] it was 104%; in experiment [5], 99.6%; in [6] it was 122%. Also, the growth is 108% in experiment [7]; 120% in experiment [8]; 115% in experiment [9]; 90.6% in experiment [10]; 126% in experiment [11]; 116% in [12]. The growth in [14] is 106%; in experiment [15] it was 124%; in [16], 97.6%; in [17], 114%; in [18], 106%; in experiment [19] it was 113%.

For `CCN(CC)CCOc1ccccc1-n1c(C)ccc1-c1ccccc1`, the growth in experiment [1] was 102%; in experiment [2], 80.1%; in experiment [3], 106%; in experiment [4], 44.2%; in [5] it was 101%; in experiment [6], 88.2%. The growth in experiment [8] was 70.3%; in experiment [9] it was 103%; in experiment [10], -48.1% (active); in [11], 89%; in experiment [12], 102%; in [13], 84.6%. In addition, the growth in [14] was 78.5%; in [15], 93%; in experiment [16] it was 92.7%; in [17], 100%.

Turning to `O=C(Nc1cccc(-n2cc(-c3ccncc3)c(-c3ccc(O)c(Cl)c3)n2)c1)Nc1ccc(Cl)c(C(F)(F)F)c1`, the growth in experiment [1] was 1.11% (active); in [2], -17.7% (active); in [3], 4.91% (active); in experiment [4] it was 3.16% (active); in experiment [5], -7.92% (active); in experiment [6], -14.8% (active). In addition, the growth is -6.01% (active) in experiment [7]; 4.68% (active) in [9]; 4.8% (active) in experiment [10]; -24% (active) in [11]; -34.8% (active) in experiment [12]; -21% (active) in [13]. Besides, the growth in [14] is 3.1% (active); in [15], -25.7% (active); in experiment [16], -19.3% (active); in [17] it was -19.5% (active); in experiment [18], -34% (active); in experiment [19] it was 17.3%.

As to `COc1cc(/C=C2\CCC/C(=C\c3ccc(OCC4CO4)c(OC)c3)C2=O)ccc1OCC1CO1` (stereo unspecified), the growth is 57.8% in [1]; 85.1% in [2]; 28.9% in experiment [3]; 8.96% (active) in experiment [4]; 24.3% in [5]; 21.3% in experiment [6]. For the same compound, the growth in experiment [7] is 65.2%; in experiment [8], 33.8%; in experiment [9] it was 7.14% (active); in experiment [10], -3.49% (active); in experiment [11], 26.2%; in [12], 13.1%. Further, the growth is 4.7% (active) in experiment [13]; 1.73% (active) in experiment [14]; 25.2% in experiment [16]; 35.1% in experiment [17]; 2.79% (active) in [18]; 14.4% in [19].

As for `COc1ccc2nc3cc(Cl)ccc3c(N3CCN(c4ccnc(Nc5ccc(F)cc5)n4)CC3)c2c1`, the growth in [1] was 89.3%; in [2] it was 97.7%; in experiment [3] it was 92.9%; in experiment [4], 94%; in experiment [5] it was -5.18% (active); in [6], 79.5%. In addition, the growth in [7] is 70.4%; in experiment [8], 108%; in experiment [9], 93.1%; in [10] it was 43.1%; in [11], 105%; in [12], 58.4%. Further, the growth is 79.2% in experiment [14]; 75.9% in [15]; 85.4% in [16]; 105% in experiment [17]; 102% in [18].

As to `CC(=O)n1c2ccccc2c2ccccc21`, the growth in [20] was 115%; in [2], 107%; in [3] it was 93.8%; in experiment [4], 117%; in experiment [5], 108%; in experiment [6], 107%. Besides, the growth is 90.8% in experiment [7]; 148% in experiment [8]; 108% in experiment [9]; 111% in experiment [10]; 126% in experiment [11]; 126% in [12]. Further, the growth in [13] is 144%; in experiment [14] it was 115%; in experiment [15], 96.7%; in [16] it was 107%; in [17], 123%; in experiment [18], 103%. For the same compound, the growth in experiment [19] is 112%.
